Hits are enriched below; roughly 6.9% of the tested compounds scored in any of these assays.
PLK1 PBD block: inhibitors of human PLK1 polo-box domain binding | Plk1 PBD binding of FITC phosphopeptide, fluorescence polarization | 2.8% of 360,000 active | Potency, µM, without a hit: max response, negative = inhibition, hits mostly inhibitors; note: series mostly up to about 57 µM; % is set by controls: 0 for no effect and ±100 for the full control effect; nearly all actives have a fitted effect of over 65% in size
Target sequence (P53350 whole entry, looked up, the tested form may be a part): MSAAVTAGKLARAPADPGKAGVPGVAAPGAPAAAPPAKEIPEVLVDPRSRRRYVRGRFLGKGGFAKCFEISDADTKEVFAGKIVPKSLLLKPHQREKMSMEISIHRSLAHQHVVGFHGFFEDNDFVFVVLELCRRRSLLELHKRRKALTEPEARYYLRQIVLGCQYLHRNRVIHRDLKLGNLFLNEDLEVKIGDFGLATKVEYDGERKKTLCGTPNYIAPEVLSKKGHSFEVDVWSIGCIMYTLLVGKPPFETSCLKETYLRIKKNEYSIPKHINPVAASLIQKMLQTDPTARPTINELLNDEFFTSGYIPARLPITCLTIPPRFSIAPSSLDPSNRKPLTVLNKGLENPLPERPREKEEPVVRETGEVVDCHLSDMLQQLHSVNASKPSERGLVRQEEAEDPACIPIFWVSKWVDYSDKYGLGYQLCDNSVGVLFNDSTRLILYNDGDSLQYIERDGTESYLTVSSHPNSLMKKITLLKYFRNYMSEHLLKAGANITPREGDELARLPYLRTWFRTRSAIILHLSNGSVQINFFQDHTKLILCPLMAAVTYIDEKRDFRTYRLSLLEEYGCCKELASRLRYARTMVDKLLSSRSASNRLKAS
HP1b binding inh: inhibitors of HP1-beta chromodomain binding to methylated histone tails. P83916. AlphaScreen HP1-beta / biotin-H3K9me3 peptide binding. Potency, µM (titrated, usually from 114 µM), inactives show top-dose activity change, negative = inhibition, hits mostly inhibitors. 0.56% of 390,000 active. AID 540317; note: nearly all actives have a fitted effect of over 70% in size
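Compound inhibition of the preformed complex between 50 nM HP1-beta and 50 nM biotinylated H3K9me3 peptide was read by AlphaScreen. Buffer was PBS pH 7.4 with 0.01% Tween-20. Incubations ran 30 min at room temperature, with 10 ug/mL donor/acceptor beads.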
L3MBTL1 inh: inhibitors of human L3MBTL1; AlphaScreen L3MBTL1–H3K9me1 peptide binding; Potency, µM (series often up to 57.1 µM), for inactives: at the top dose activity, negative = inhibition, most hits filed as inhibitors; 0.66% of 230,000 active; AID 485360; note: % is set by controls: 0 for no effect and ±100 for the full control effect; nearly all actives have a fitted effect of over 60% in size
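AlphaScreen proximity signal between nickel-chelate acceptor and streptavidin donor beads (final 10 ug/mL) reports binding of 50 nM L3MBTL1 to 75 nM biotin-H3 K9me1 peptide; complex incubated with compounds 30 min at room temperature; cefsulodin titration as control.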
BAZ2B inh: blocks human BAZ2B; Q9UIF8; Potency, µM (titrated, usually from 114 µM), inactives show at the highest dose activity change, negative = inhibition, actives largely listed as inhibitors; AlphaScreen BAZ2B-H3K14Ac peptide displacement; 4.4% of 360,000 active; note: % is set by controls: 0 for no effect and ±100 for the full control effect; nearly all actives have a fitted effect of over 60% in size
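Complex of BAZ2B and biotin-H3K14Ac (50 nM apiece) forms over 30 min at RT, then faces library compounds up to 110 uM for another 30 min; AlphaScreen beads added, 20 min dark incubation, luminescence read.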
VDR inh: inhibitors of human vitamin D receptor; AID 504847; Potency, µM, inactives show max response, negative = inhibition, usual class: inhibitors; 0.93% of 400,000 active; VDR-SRC2-3 peptide fluorescence polarization, 2 h; note: % is set by controls: 0 for no effect and ±100 for the full control effect
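The screen uses fluorescence polarization to detect compounds that interfere with recruitment of the SRC2-3 coactivator peptide to VDR; plates are read after 2 h at room temperature.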
JMJD2A Tudor: blocks the human JMJD2A Tudor domain; O75164; AlphaScreen JMJD2A-Tudor / H3K4me3 peptide binding; Potency, µM (titrated, usually from 114 µM), without a hit: top-dose activity change, negative = inhibition, hits mostly inhibitors; 4.4% of 390,000 active; AID 504339; note: % is set by controls: 0 for no effect and ±100 for the full control effect; nearly all actives have a fitted effect of over 50% in size
* marks the source's active call; other numbers are inactive results; ? = inconclusive; · = not tested or not shown; [ ] = dose if it differs, or a comment. Calls come from the whole dose curve; as a rule, active = well fitted curve in the direction sought with a large enough effect; inconclusive = small, poorly fitted or top-dose-only effect, or another doubt; inactive = no such curve, though single readings can be large; an effect the other way counts as inactive or inconclusive. Potency is the fitted concentration of half-maximal effect.

SMILES	PLK1 PBD block	HP1b binding inh	L3MBTL1 inh	BAZ2B inh	VDR inh	JMJD2A Tudor
CCOC(=O)c1[nH]c(C)c(C(=O)N2CCN(c3ccccc3)CC2)c1C	-12.4%	-8.1%	-11.7%	?	-17.6%	-30.1%
COc1ccc(C2(C)CC(C)(C)Nc3ccccc32)cc1 (stereo not drawn)	-0.2%	?	2.0%[2.29 µM]	?	-4.9%	50.1µM*
CC(C)(C)c1nn(-c2ccccc2)c2[nH]c(=O)c(CNc3ccc4c(c3)OCCO4)cc12	-1.3%	?	·	1.12µM*	18.2%	39.8µM*
CCCCn1c(NCc2ccc(N(C)C)cc2)nc2ccccc21	-8.2%	?	?	39.8µM*	3.9%	39.8µM*
CCCCSc1nnc2c(n1)[nH]c1ccccc12	-16.2%	23.1%	·	?	5.6%	22.4µM*
COc1ccccc1C(CCN(Cc1cccs1)C(C)=O)c1ccco1 (stereo not drawn)	-17.4%	8.0%	-2.4%	79.4µM*	?	-28.1%
COc1ccc(CC(=O)Nc2cc(-c3nc4cccnc4s3)ccc2C)cc1	·	24.1%	·	?	-6.0%	?
Oc1cccnc1CN1CCOCC1	1.5%	30.2%	·	·	-12.4%	7.94µM*
CN(C)c1ccc(/C=[N+](\[O-])C(C)(C)/C=N/O)cc1	-9.6%	20.2%	-3.6%	-3.8%	0.5%	50.1µM*
OC(COCc1ccccc1)CN1CCN(c2ccccc2)CC1 (stereo not drawn)	-12.9%	48.6%	-1.6%	?	-4.0%	?
CC(=O)C1=C(O)C(=O)N(CCCCCC(=O)O)C1c1ccc(N(C)C)cc1 (stereo not drawn)	-3.5%	12.0%	·	79.4µM*	22.9%	31.6µM*
COc1ccccc1NC(=O)c1ccccc1S(=O)(=O)c1ccccc1[N+](=O)[O-]	5.97µM*	-2.2%	-5.5%	-32.8%	-16.5%	?
Cc1ccc(-c2n[nH]c(=S)n2/N=C/C=C/c2ccccc2[N+](=O)[O-])cc1	-20.8%	?	·	?	-8.3%	-35.8%
CC(C)c1ccccc1NC(=O)COC(=O)/C=C/c1cccc([N+](=O)[O-])c1	15µM*	-7.0%	-5.2%	11.2%	?	-29.2%
CCOC(=O)C1CCCCN1Cc1ccc(F)c(Br)c1 (stereo not drawn)	-8.3%	?	·	11.9%	-8.0%	?
Cc1ccc(C)c(-n2c(-c3csc(C)c3C)n[nH]c2=S)c1	-10.0%	15.0%	-6.0%	-30.3%	-10.3%	25.1µM*
CC1CCC(NCC(=O)Nc2cccc(S(N)(=O)=O)c2)CC1 (stereo not drawn)	-3.9%	-31.0%	0.4%	79.4µM*	-1.8%	22.4µM*
CC(C)CN1CCC2(CC1)CCN(C(=O)c1cnccn1)CC2	·	·	·	·	1.2%	·
Cc1cc(=O)[nH]c(/N=C(\N)Nc2cccc3ccccc23)n1	-9.0%	15.0%	6.1%	56.2µM*	-12.6%	?
Cc1ccc(N(C)C(=O)Cn2cnc3onc(-c4ccc(F)cc4)c3c2=O)cc1C	·	15.8%	·	4.7%[57.1 µM]	4.0%	-23.6%
COc1ccc(C(=O)/C=C/Nc2ccc(S(=O)(=O)Nc3onc(C)c3C)cc2)cc1	-4.3%	1.4%	-4.1%	?	-17.6%	?
CC(OC(=O)CC1Sc2ccccc2NC1=O)C(=O)N(C)Cc1ccccc1 (stereo not drawn)	18.9µM*	13.5%	·	·	-12.8%	-12.0%
COc1ccc(-c2ccc3c(c2)S(=O)(=O)c2cccc(C(=O)NC[C@@H]4CCCO4)c2C3=O)cc1OC	0.1%	11.6%	-1.0%	?	-1.0%	39.8µM*
COCCOC(=O)C1=C(C)N=C2SCCC(=O)N2C1c1ccc(OCc2ccccc2)c(OC)c1 (stereo not drawn)	·	14.9%	·	-1.3%	0.2%	-19.9%
CCOc1ccc(C2CC(=O)n3nc(-c4ccc(C)cc4)nc3S2)cc1 (stereo not drawn)	·	24.4%	·	2.3%	-6.6%	-2.4%
SMILES	PLK1 PBD block	HP1b binding inh	L3MBTL1 inh	BAZ2B inh	VDR inh	JMJD2A Tudor
Cc1c(NC(=S)/C=C2\N(C)c3ccccc3C2(C)C)c(=O)n(-c2ccccc2)n1C	?	?	-6.2%	?	-8.9%	-25.9%
COc1cc(/C=N/NC(=O)c2cc[n+]([O-])cc2)ccc1O	-4.8%	60.5%	·	4.0%	-2.1%	-21.2%
Cc1ccc(-c2nc3[nH]c(=O)cc(NC(=O)C(C)C)n3n2)cc1	26.7µM*	-6.9%	·	-0.8%	?	-5.1%[11.4 µM]
CCOC(=O)Cn1cc(/C=N/N2C(=O)C3C4C=CC(C4)C3C2=O)c2ccccc21 (stereo not drawn)	15µM*	-19.8%	49.1%	-17.1%	?	?
O=C(Nc1nncs1)c1cccc(S(=O)(=O)N2CCc3ccccc32)c1	3.36µM*	?	3.2%	-2.9%	?	?
Cc1ccc(NS(=O)(=O)c2cc3c(cc2-c2cn[nH]c2)NC(=O)CO3)cc1C	·	·	·	·	·	-25.9%
O=C(COC(=O)c1cccc(S(=O)(=O)N2CCN(c3ccccc3)CC2)c1)NCc1ccco1	-21.5%	-54.2%	?	44.7µM*	7.3%	22.4µM*
Cc1ccn2c(Nc3ccc(C(C)C)cc3)c(-c3cccs3)nc2c1	·	22.4%	·	-6.8%	-10.1%	-19.5%
CC/C=C(\NC(C)=O)c1ccccc1	-4.4%	36.8%	-2.7%	-2.1%	10.7%	-13.6%
Cc1ccc2nc(Cl)c3cc(C(=O)NC4CCCCC4)sc3c2c1	·	28.1%	·	-8.5%	-16.7%	-9.6%
COc1ccc(-n2c(=S)[nH]c3[nH]ncc3c2=O)cc1	-9.9%	37.2%	5.0%	?	-2.8%	?
CCCCCCCC#Cc1ccccc1/C=N/S(=O)c1ccc(C)cc1 (stereo not drawn)	15µM*	171.0%	7.9%	24.6%	?	8.91µM*
O=C(O)C1Nc2c(O)cc(Cl)c([N+](=O)[O-])c2C2C=CCC12 (stereo not drawn)	2.99µM*	4.47µM*	0.316µM*	1.41µM*	-20.5%	11.2µM*
COc1cc(/C=N/NC(=Nc2ccc(C)cc2)c2nc3ccccc3s2)ccc1O	-3.3%	0.0%	·	44.7µM*	19.2%	?
C#CCOCCOCCOCCNc1nc(N2CCN(C(=O)[C@H]([C@@H](C)CC)n3cc([C@@H](N)Cc4ccc(O)cc4)nn3)CC2)nc(N2CCN(C(=O)[C@H]([C@@H](C)CC)n3cc([C@@H](N)Cc4ccc(O)cc4)nn3)CC2)n1	-14.7%	34.9%	-15.8%	50.1µM*	-8.0%	?
COc1ccc(C2C3=C(CCCC3=O)NC3=C2C(=O)c2ccccc23)cc1 (stereo not drawn)	-4.3%	?	-11.5%	35.5µM*	-4.4%	50.1µM*
CNCCOc1nc(N2CCOCC2)nc(C)c1[N+](=O)[O-]	-3.3%	31.0%	2.7%	6.1%	-8.8%	-13.9%
COC(=O)C1=C(C)NC(C)=C(C(=O)O[C@@H]2CCCN(Cc3ccccc3)C2)[C@@H]1c1cccc([N+](=O)[O-])c1	-14.4%	?	·	·	-10.2%	44.7µM*
CCOC(=O)N1CCC(N(CCN(C)C)C(=S)Nc2ccccc2OCC)CC1	-22.4%	39.4%	4.9%	-3.5%	2.1%	-14.6%
S=c1nc(Cc2ccccc2)[nH]c2ccccc12	-9.7%	43.4%	·	-2.0%	-15.1%	-2.7%

Bioassay records as filed in PubChem BioAssay.
